eIF4E-4G inh = blocks eIF4E binding to eIF4G; inhibition, % at 21.7 µM; TR-FRET eIF4E-eIF4GI(517-606) binding, 2 h; AID 782; actives 0.37% (n = 220,000); P63073+Q04637;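 active means inhibition above about 30%, limit read from the data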;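 further: 0% = full FRET control wells and 100% = background wells lacking eIF4GI fragment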
PERK inh = blocks human PERK kinase; actives 0.17% (n = 220,000); inhibition, % at 5.6 µM; CHO PERK-DD fusion, SEAP luminescence translation reporter;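 active means inhibition above the mean inhibition of all tested compounds plus 3 SD, set separately per screening campaign, cut at about 2.9% in these data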;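 further: PERK kinase domain activated by AP20187 dimerizer at 100 nM; 0% = DMSO with dimerizer and 100% = rapamycin at 8.4 µM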
Target sequence (Q9NZJ5 whole entry, looked up, the tested form may be a part): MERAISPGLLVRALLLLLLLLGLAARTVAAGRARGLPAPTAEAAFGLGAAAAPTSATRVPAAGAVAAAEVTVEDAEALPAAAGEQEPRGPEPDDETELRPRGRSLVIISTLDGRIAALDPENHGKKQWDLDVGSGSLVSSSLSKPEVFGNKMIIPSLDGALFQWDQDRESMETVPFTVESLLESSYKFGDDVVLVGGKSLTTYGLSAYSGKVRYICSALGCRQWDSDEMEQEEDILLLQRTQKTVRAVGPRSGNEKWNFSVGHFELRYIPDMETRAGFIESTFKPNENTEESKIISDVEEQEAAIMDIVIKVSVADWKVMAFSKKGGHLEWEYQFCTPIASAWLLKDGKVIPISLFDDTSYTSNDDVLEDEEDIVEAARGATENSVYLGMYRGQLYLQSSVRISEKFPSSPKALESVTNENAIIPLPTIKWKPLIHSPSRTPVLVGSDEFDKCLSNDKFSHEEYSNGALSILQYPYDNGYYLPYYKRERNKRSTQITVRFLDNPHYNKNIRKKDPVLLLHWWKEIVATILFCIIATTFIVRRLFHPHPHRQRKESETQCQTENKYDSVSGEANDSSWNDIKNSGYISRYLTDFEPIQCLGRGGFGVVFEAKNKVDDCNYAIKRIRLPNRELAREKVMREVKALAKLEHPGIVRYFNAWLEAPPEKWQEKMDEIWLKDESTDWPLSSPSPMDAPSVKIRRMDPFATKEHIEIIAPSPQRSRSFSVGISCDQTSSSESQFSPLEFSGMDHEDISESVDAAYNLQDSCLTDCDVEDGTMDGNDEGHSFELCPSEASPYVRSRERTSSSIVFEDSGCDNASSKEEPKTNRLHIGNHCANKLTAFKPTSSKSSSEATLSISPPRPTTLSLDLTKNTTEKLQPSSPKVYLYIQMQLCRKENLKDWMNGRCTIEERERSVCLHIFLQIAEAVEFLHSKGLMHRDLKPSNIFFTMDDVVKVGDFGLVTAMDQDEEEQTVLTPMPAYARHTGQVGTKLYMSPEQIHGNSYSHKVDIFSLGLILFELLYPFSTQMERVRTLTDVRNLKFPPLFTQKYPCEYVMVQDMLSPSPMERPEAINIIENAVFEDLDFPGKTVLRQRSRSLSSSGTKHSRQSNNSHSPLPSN
PABP FP inh = blocks human PABP binding to poly(A) RNA; actives 1% (n = 290,000); fluorescence polarization; P11940; inhibition, % at 35 µM;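 further: calls also rest on retests at 20 µM and on dose response follow-up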
MLLE-PAM2 inh = blocks PAM2 peptide binding to the PABP1 MLLE domain; P11940; GST-MLLE / FITC-PAM2 fluorescence polarization; inhibition, % at 20 µM; actives 0.36% (n = 360,000); AID 588489; in the data active means inhibition above about 35%, passing the limit was not always enough;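 further: plate controls were DMSO wells with GST-MLLE for no effect and wells lacking GST-MLLE protein for full effect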
eIF4H FP inh = inhibitors of RNA binding by human eIF4H. Q15056. eIF4H fluorescence polarization binding assay. inhibition, % at 35 µM. actives 0.94% (n = 290,000). AID 2012;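 further: calls also rest on retests at 20 µM and on dose response follow-up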
An asterisk follows results filed as active; ? = inconclusive; nt = not tested or not shown; + = active, no number; [ ] = remark or other dose. Sampled rows, rich in hits. Any-hit rate of the full collection: about 1.6%. Unless noted, how the calls were made is not given here.

SMILES	eIF4E-4G inh	PERK inh	PABP FP inh	MLLE-PAM2 inh	eIF4H FP inh
Oc1[nH]c(=S)sc1/C=C1\C(c2ccccc2)=Nc2ccccc21	1	0	7	-138	57*
O=[N+]([O-])c1cc(Br)cc(C=Nc2ccc3c(c2)OCO3)c1O	9	1	56*	-6	69*
COc1ccc(Cl)cc1CC=NNC(=O)c1cccc(C)c1O	nt	nt	nt	-17	nt
CCOc1ccc(NC(=O)/C(C#N)=C\c2ccc(N3CCCC3)c(C)c2)cc1	nt	nt	nt	-95	nt
CC1(C(=O)NCC2CC2)Cc2c(-c3ccc4c(c3)OCO4)ccnc2O1 (stereo not drawn)	nt	nt	nt	-6	nt
Brc1cccc(C2CC(c3ccccc3)n3nnnc3N2)c1 (stereo not drawn)	34*	0	-13	6	-5
O=C(NC12CC3CC(CC(C3)C1)C2)c1cnccn1	0	0	12	46*	10
N#CCCN(Cc1ccccc1)S(=O)(=O)c1cccs1	nt	nt	6	-1	1
COc1ccccc1N1C(=O)N(C(C)=O)C2C1Nc1ccccc1N2C (stereo not drawn)	-1	-1	110*	-37	78*
OC[C@@H]1CN(Cc2ccc(-c3ccccc3)cc2)C[C@H](n2cnc3c(N4CCCC4)ncnc32)O1	nt	nt	nt	0	nt
O=C(NCc1ccc(Cl)cc1)c1cnccn1	-9	1	-1	11	-7
OC(CN1CCCCC1)c1ccc2c3c(cccc13)CC2 (stereo not drawn)	nt	nt	nt	4	nt
O=C(CN1C(=O)S/C(=C/C=C/c2ccccc2)C1=O)Nc1ccc(C(=O)O)cc1	0	1	-7	11	0
CC(=O)c1sc2nc(CSc3nnnn3-c3ccccc3)[nH]c(=O)c2c1C	31*	0	0	-135	?
Cc1nc(C(C)N(C)Cc2nc(-c3ccc4c(c3)OCO4)no2)c(C)s1 (stereo not drawn)	0	3.0*	5	18	-10
COc1cc(Cl)c(C)cc1NC(=O)c1ccccc1NC(=O)CN1CCN(C(C)=O)CC1	nt	nt	nt	-6	nt
CC(C)c1nc(SCC(=O)Nc2ccc(N3CCOCC3)cc2)c2ccccc2n1	6	-2	-1	45*	-1
C=C(C)c1cc2c(ccc3ccc(=O)oc32)o1	nt	nt	nt	-14	nt
CCCCNC(=S)Nc1ccc(OC)nc1	-5	1	23	41*	?
Cc1ccc(C(=O)N2CCCCC2)cc1NC1=C(Cl)C(=O)N(Cc2ccccc2)C1=O	nt	nt	nt	7	nt
Cc1ccc(C)c(NC(=S)NC(NC(=O)OCc2ccccc2)C(Cl)(Cl)Cl)c1 (stereo not drawn)	-2	0	-15	-4	-6
Cc1ccc(N2C(=O)C3C4C=CC(CNC(=S)Nc5cccc(Cl)c5)(O4)C3C2=O)cc1 (stereo not drawn)	1	-1	-15	41*	4
O=C(/C=C/c1ccc2c(c1)S(=O)(=O)N(Cc1ccccc1)[C@H]2CC(=O)N1CCOCC1)N1CCOCC1	nt	nt	nt	5	nt
Cc1ccc(S(=O)(=O)/N=C2/C=C(C3C(=O)CC(C)(C)CC3=O)C(=O)c3ccccc32)cc1	10	-1	24	44*	6
O=C1CC(c2ccc(O)cc2)Oc2cc(O)cc(O)c21 (stereo not drawn)	-1	1	8	-4	-8
SMILES	eIF4E-4G inh	PERK inh	PABP FP inh	MLLE-PAM2 inh	eIF4H FP inh
CC(C)NC(=O)N(C)C[C@@H]1Oc2c(NC(=O)Nc3ccccc3)cccc2C(=O)N([C@H](C)CO)C[C@H]1C	nt	nt	nt	10	nt
CCN(CC)S(=O)(=O)c1cc(C(=O)Oc2ccccc2OC)ccc1OC	1	-2	2	8	-3
CCOc1ccccc1OCCC(=O)OCC(=O)c1ccc[nH]1	-1	0	3.8*	1	59*
Cc1ccc(-c2ccc(/C=N/NC(=O)c3ccccc3O)o2)cc1	4	3.1*	-1	nt	16
CC1(C)C(=O)Nc2ccccc2N1C(=O)COc1ccc(S(=O)(=O)N2CCOCC2)cc1Cl	19	-1	21*	-20	64
O=C(/C=C/c1ccc(F)cc1)Nc1nc2ccccc2[nH]1	1	1	59*	nt	+
O=C(N/N=C/c1sc(=O)n(-c2ccccc2)c1Cl)c1ccccc1	7	0	+	-148	65*
O=C1NNC(c2ccccc2)=N/C1=C\c1ccco1	7	-1	50*	-1	40
CC(C)(C)OC(=O)N[C@@H](Cc1ccccc1)C(=O)N1CCC(C(=O)NCC(=O)O)CC1	nt	nt	-8	5	-6
Cn1c(=O)c2cc(NC(=O)NCc3ccc(F)cc3)ccc2n1Cc1cccc(C(F)(F)F)c1	nt	nt	nt	-5	nt
Cc1csc2c(=O)sc(NC(=O)c3ccco3)nc12	-28	0	5	32	0
CCNS(=O)(=O)c1ccc(NC(=O)Cc2ccc(F)cc2)cc1	-3	0	2	4	4
CC1CN(S(=O)(=O)c2cccc(C(=O)OCc3cc(=O)oc4cc(O)ccc34)c2)CC(C)O1 (stereo not drawn)	nt	-2	21	-3	38
CCn1cnc2c1c(=O)n(CC(=O)NCc1ccccc1)c(=O)n2Cc1ccccc1	0	0	-5	-1	1
Cc1ccccc1NC(=O)Cn1c(NCC(C)O)nc2ccccc21 (stereo not drawn)	2	1	-2	-2	1
Cc1cccc(C)c1NC(=O)Cn1cnc2c(=O)n(C)c(=O)n(C)c21	9	0	1	0	-17
CC(=O)N=c1c(C#N)cc2c(=O)n3cccc(C)c3nc2n1Cc1ccco1	8	0	50*	19	72*
Cc1cc(N2CCCC2)c(F)cc1/C=C\[N+](=O)[O-]	1	1	0.6*	-113	58
CC(C)C(C(=O)O)N1C(=O)/C(=C/C=C/c2ccco2)SC1=S (stereo not drawn)	46*	2	79*	-4	91*
COc1cc(C(=O)NCC(C)C)cc(OC)c1OC	0	0	1	3	-2
C=CCn1c(O)c(N=NC(=S)Nc2ccccc2F)c2cc(S(=O)(=O)N3CCOCC3)ccc21	1	-1	1	42*	0
COCCCN(C(=O)c1cc(C)oc1C)c1c(N)n(CC(C)C)c(=O)[nH]c1=O	nt	nt	nt	1	nt
O=C(CCCN1C(=O)/C(=C/c2ccccc2Cl)SC1=S)NCCCN1CCOCC1	nt	nt	-18	41*	-9
N=C1/C(=C/c2cccs2)C(=O)N=C2SN=C(SCc3ccccc3)N12	14	1	3	-10	15
Cc1ccc(NC(=O)Cn2cccc2)cc1Cl	-1	2.9*	0	1	-4
SMILES	eIF4E-4G inh	PERK inh	PABP FP inh	MLLE-PAM2 inh	eIF4H FP inh
Cc1cc(C)nc(SCc2ccc(C(=O)O)o2)n1	0	3.1*	0	-1	-4
O=C1OC2(CCCC2)OC(=O)C1=Cc1c[nH]c2ccccc12	-5	0	109*	-15	?
COc1ccc(CC(Cc2ccc(OC)c(OC)c2)NC=O)cc1OC	nt	nt	nt	-2	nt
CC1CC(C)(C)OC(C[N+]2(C)CCCCC2)O1 (stereo not drawn)	-1	0	52*	-132	0.6*
COc1ccc(N2CCN(C(=O)CCc3nnc4ccc(N5CCOCC5)nn34)CC2)cc1	nt	nt	6	-15	6
CC[n+]1c(/C=C/c2c[nH]c3ccccc23)ccc2cc(C)ccc21	32*	-1	-5	nt	?
Cc1sc2nc(SCC(=O)c3cc(C)n(CC4CCCO4)c3C)n(C(C)C)c(=O)c2c1C (stereo not drawn)	-9	0	81*	-25	65*
Cc1cc(C(=O)NC2Cc3ccccc3C2)c(C)o1	4	0	72*	2	96*

Screens from PubChem.
